Test results reported in PubChem BioAssay AID1159580 (chemical genetic matrix, 2015).
Values joined by “and” are separate entries in the source; they are usually repeats but may differ in a detail not shown here. Equal values may be shown once. About 2,000 (36%) of roughly 5,500 compounds were called active. Another 18% or so got no clear call; they are omitted. Cut-off read from the data, not from the text of the source: active = normalized growth mostly below about 0.91 (no sharp cut-off); inconclusive = no clear call, values can overlap the other calls; inactive = mostly above about 0.92. The list shows a part of the results.

Assay: chemical genetic growth profiling, strain panel (AID 1159580);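 note: tested at 20 µM; growth read once vehicle control cultures reached saturation at 30 °C; 1 = growth at the plate median or of vehicle wells; lower values mean less growth of the strain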
Settings: S. cerevisiae deletion strains, growth OD

Measured: normalized growth

CN(Cc1cnc2nc(N)nc(N)c2n1)c1ccc(C(=O)NC(CCC(=O)O)C(=O)O)cc1 (stereo unspecified)
0.993 (inactive) and 0.152 (active): locus YJL095W, strain BCK1, stronger effect = lower value
0.946 (inactive) and 0.147 (active): locus YHR030C, strain SLT2, stronger effect = lower value
active: locus YBR009C, strain hhf1, stronger effect = lower value 0.888 | locus YBR023C, strain chs3, stronger effect = lower value 0.911 | locus YCL011C, strain gbp2, stronger effect = lower value 0.857 | locus YCL016C, strain dcc1, stronger effect = lower value 0.867 | locus YCL061C, strain MRC1, stronger effect = lower value 0.891 | locus YDL185W, strain tfp1, stronger effect = lower value 0.141 | locus YDR334W, strain swr1, stronger effect = lower value 0.881 | locus YEL037C, strain rad23, stronger effect = lower value 0.902 | locus YGL078C, strain dbp3, stronger effect = lower value 0.32 | locus YHR079C, strain IRE1, stronger effect = lower value 0.188 | locus YHR142W, strain chs7, stronger effect = lower value 0.86 | locus YIL125W, strain kgd1, stronger effect = lower value 0.278 | locus YJL092W, strain hpr5, stronger effect = lower value 0.818 | locus YJL115W, strain asf1, stronger effect = lower value 0.845
inactive: locus YAL021C, strain ccr4, stronger effect = lower value 0.958 | locus YAL026C, strain drs2, stronger effect = lower value 0.911 | locus YAL030W, strain snc1, stronger effect = lower value 0.945 | locus YAL040C, strain CLN3, stronger effect = lower value 1.09 | locus YBL061C, strain skt5, stronger effect = lower value 0.927 | locus YBR021W, strain FUR4, stronger effect = lower value 0.958 | locus YBR171W, strain sec66, stronger effect = lower value 0.94 | locus YBR229C, strain ROT2, stronger effect = lower value 0.987 | locus YBR231C, strain swc5, stronger effect = lower value 0.931 | locus YBR279W, strain paf1, stronger effect = lower value 0.962 | locus YCL029C, strain bik1, stronger effect = lower value 0.988 | locus YCL061C, strain MRC1 (second series), stronger effect = lower value 1.01 | locus YCL069W, strain vba3, stronger effect = lower value 0.948 | locus YCR088W, strain abp1, stronger effect = lower value 0.954 | locus YDL005C, strain med2, stronger effect = lower value 0.997 | locus YDL035C, strain GPR1, stronger effect = lower value 0.975 | locus YDL040C, strain nat1, stronger effect = lower value 0.959 | locus YDL074C, strain BRE1, stronger effect = lower value 0.963 | locus YDL101C, strain DUN1, stronger effect = lower value 0.997 | locus YDL134C, strain PPH21, stronger effect = lower value 1 | locus YDL192W, strain arf1, stronger effect = lower value 0.95 | locus YDR001C, strain nth1, stronger effect = lower value 0.933 | locus YDR069C, strain doa4, stronger effect = lower value 0.955 | locus YDR101C, strain arx1, stronger effect = lower value 0.994 | locus YDR137W, strain rgp1, stronger effect = lower value 0.907 | locus YDR150W, strain NUM1, stronger effect = lower value 0.974 and 0.986 | locus YDR159W, strain sac3, stronger effect = lower value 0.978 | locus YDR162C, strain NBP2, stronger effect = lower value 0.982 | locus YDR195W, strain ref2 1.01 | locus YDR297W, strain sur2, stronger effect = lower value 0.955 | locus YDR318W, strain mcm21, stronger effect = lower value 0.994 | locus YDR335W, strain msn5, stronger effect = lower value 0.97 | locus YDR388W, stronger effect = lower value 1 | locus YDR392W, strain spt3, stronger effect = lower value 0.951 | locus YDR502C, strain sam2, stronger effect = lower value 0.967 | locus YEL003W, strain gim4, stronger effect = lower value 0.967 | locus YEL061C, strain CIN8 (second series), stronger effect = lower value 0.944 | locus YEL061C, strain CIN8, stronger effect = lower value 0.962 | locus YER002W, strain NOP16, stronger effect = lower value 0.971 | locus YER015W, strain faa2, stronger effect = lower value 0.958 | locus YER016W, strain bim1, stronger effect = lower value 0.965 | locus YER110C, stronger effect = lower value 0.985 | locus YER111C, strain swi4, stronger effect = lower value 0.962 | locus YER155C, strain BEM2 (second series), stronger effect = lower value 0.892 | locus YER155C, strain BEM2, stronger effect = lower value 0.976 | locus YER167W, strain BCK2, stronger effect = lower value 0.958 | locus YFR010W, strain ubp6, stronger effect = lower value 0.942 | locus YGL086W, strain mad1, stronger effect = lower value 1 | locus YGL167C, strain pmr1, stronger effect = lower value 0.942 | locus YGL173C, strain kem1, stronger effect = lower value 0.96 | locus YGL227W, strain vid30, stronger effect = lower value 0.922 | locus YGL240W, strain doc1, stronger effect = lower value 0.967 | locus YGL248W, strain PDE1, stronger effect = lower value 0.994 | locus YGL253W, strain hxk2, stronger effect = lower value 0.934 | locus YGR135W, strain pre9, stronger effect = lower value 0.933 | locus YGR252W, strain gcn5, stronger effect = lower value 1.02 | locus YHR013C, strain ard1, stronger effect = lower value 0.938 | locus YHR027C, strain rpn1, stronger effect = lower value 0.945 | locus YHR079C, strain IRE1 (second series), stronger effect = lower value 0.988 | locus YHR094C, strain hxt1, stronger effect = lower value 1 | locus YHR129C, strain ARP1, stronger effect = lower value 0.982 | locus YHR200W, strain rpn10, stronger effect = lower value 0.959 | locus YIL066C, strain RNR3, stronger effect = lower value 1 | locus YIL073C, strain SPO22, stronger effect = lower value 0.95 | locus YIR030C, strain dcg1, stronger effect = lower value 0.975 | locus YJL095W, strain BCK1 (second series), stronger effect = lower value 0.964 | locus YJL129C, strain trk1, stronger effect = lower value 0.89 | locus YJL134W, strain LCB3, stronger effect = lower value 0.992 | locus YJL154C, strain vps35, stronger effect = lower value 0.96 | locus YJL164C, strain tpk1, stronger effect = lower value 0.96 | locus YJL166W, strain qcr8, stronger effect = lower value 0.94 | locus YJL168C, strain set2, stronger effect = lower value 1 | locus YJL187C, strain SWE1 (second series), stronger effect = lower value 0.99 | locus YJL187C, strain SWE1, stronger effect = lower value 0.953 | locus YJR043C, strain POL32, stronger effect = lower value 0.98
